According to the antibiotic and cytotoxicity screens of Wong et al. (2023):
The whole screen tested about 39,000 compounds, of which about 3,300 (8.5%) were called active. Many of the other results were omitted from the sample, so actives are more common in it than they were.

The molecules below were run on HepG2 (assay: cytotoxicity call (relative viability < 0.9)). Details: 10 µM.

SMILES | cytotoxicity call
Cc1noc(C)c1NC(=O)N(C)C[C@H]1Oc2c(NS(C)(=O)=O)cccc2C(=O)N([C@@H](C)CO)C[C@H]1C | inactive
CCOc1ccc(-n2c([C@@H](C)N(Cc3cccnc3)C(=O)Cc3ccc(F)c(C(F)(F)F)c3)nc3ncccc3c2=O)cc1 | inactive
C[C@H]1CN([C@@H](C)CO)S(=O)(=O)c2ccc(C#Cc3ccc(F)cc3)cc2O[C@@H]1CN(C)S(C)(=O)=O | active
C[C@@H]1CN([C@@H](C)CO)C(=O)c2c(c3ccccc3n2C)-c2ccccc2CO[C@@H]1CN(C)Cc1ccc2c(c1)OCCN2C | inactive
O=C(OOC(=O)c1ccccc1)c1ccccc1 | active
CN1CCN(C(=O)C[C@H]2CC[C@H]3[C@@H](COC[C@@H](O)CN3C(=O)C3CCCC3)O2)CC1 | inactive
C[C@@H]1CN([C@@H](C)CO)C(=O)c2cccc(NS(=O)(=O)c3ccccc3)c2O[C@H]1CN(C)Cc1ccncc1 | inactive
C[C@@H]1CCCCO[C@@H](CN(C)C(=O)Nc2ccccc2)[C@@H](C)CN([C@@H](C)CO)C(=O)c2cc(NC(=O)Nc3ccccc3)ccc2O1 | inactive
C[C@@H]1CN([C@H](C)CO)C(=O)c2cc(NC(=O)CCCN(C)C)ccc2O[C@@H]1CN(C)Cc1ccc(Oc2ccccc2)cc1 | active
C=CC[C@H](CC(=O)N(CCO)Cc1ccccc1)C(=O)N[C@H](COC(=O)[C@@H](CC=C)Cc1ccc(F)cc1)Cc1c[nH]c2ccccc12 | inactive
CC[N+](C)(CC)Cc1ccccc1 | inactive
C[C@@H]1CN([C@@H](C)CO)C(=O)Cc2cc(NC(=O)CCCN(C)C)ccc2O[C@H]1CN(C)S(=O)(=O)c1ccc(Cl)cc1 | inactive
Nc1ncnc2c1ncn2[C@H]1O[C@@H](COP(=O)(O)OP(=O)(O)OP(=O)(O)O)[C@@H](O)[C@@H]1O | inactive
COC(=O)c1c2oc(c1C(=O)OC)C(=O)N(C)Cc1cn(nn1)C[C@@H](Cc1ccccc1)NC(=O)N[C@H](COC(=O)NCCCCCC(=O)NO)CC2 | inactive
C[C@H]1CCCCO[C@H](CN(C)CC2CCCCC2)[C@@H](C)CN([C@@H](C)CO)C(=O)c2cc(NC(=O)Nc3ccccc3)ccc2O1 | inactive
CC(C)NC(=O)Nc1ccc2c(c1)C(=O)N([C@@H](C)CO)C[C@@H](C)[C@@H](CN(C)Cc1ccc(C(F)(F)F)cc1)OCCCC[C@H](C)O2 | inactive
Cc1ccc(S(=O)(=O)Nc2ccc3c(c2)C(=O)N([C@@H](C)CO)C[C@H](C)[C@@H](CN(C)C(=O)Nc2cccc4ccccc24)OCCCC[C@@H](C)O3)cc1 | inactive
COc1cccc(-n2cc(C(=O)NO)nn2)c1 | inactive
C[C@H](CO)N1C[C@H](C)[C@@H](CN(C)Cc2ccc(C(F)(F)F)cc2)OCCCC[C@H](C)Oc2ccc(NC(=O)Cc3ccccc3)cc2C1=O | active
Cc1noc(C)c1NC(=O)Nc1ccc2c(c1)C(=O)N([C@H](C)CO)C[C@H](C)[C@H](CN(C)C(=O)C1CCCCC1)OCCCC[C@H](C)O2 | inactive
O=C(CN1CCOCC1)N[C@@H]1CC[C@@H](CCNC(=O)Nc2cc(F)ccc2F)O[C@@H]1CO | inactive

SMILES | cytotoxicity call
C[C@@H]1CN([C@H](C)CO)C(=O)Cc2cc(NC(=O)Nc3ccccc3)ccc2O[C@H]1CN(C)Cc1ccc(C(F)(F)F)cc1 | inactive
CC(=O)N1[C@@H]2c3ccc(-c4ccccc4)c(=O)n3C[C@H]1[C@H](CO)[C@H]2C(=O)NCCCN1CCOCC1 | inactive
C[C@@H]1CN([C@@H](C)CO)C(=O)Cc2cc(NC(=O)CCCCCC(=O)Nc3ccccc3N)ccc2O[C@@H]1CN(C)C(=O)Nc1ccc(F)cc1 | inactive
C[C@@H]1CN([C@H](C)CO)C(=O)c2ccccc2-c2ccccc2CO[C@@H]1CN(C)C(=O)Nc1ccccc1C(F)(F)F | inactive
C[C@@H]1CN([C@@H](C)CO)C(=O)c2cc(NC(=O)Nc3ccccc3)ccc2O[C@@H](C)CCCCO[C@@H]1CN(C)S(=O)(=O)c1cccs1 | inactive
C[C@@H]1CCCCO[C@@H](CN(C)Cc2ccc(C(=O)O)cc2)[C@@H](C)CN([C@H](C)CO)C(=O)c2cc(NS(=O)(=O)c3ccc(F)cc3)ccc2O1 | inactive
COc1ccc(N2C(=O)C[C@@H](c3ccc(Br)cc3)[C@H]2C(=O)Nc2cccc3cccnc23)cc1 | inactive
CC(=C/C(=O)O)/C=C/c1ccccc1 | inactive
Cc1ccc(S(=O)(=O)N2C[C@@H](O)COC[C@H]3O[C@@H](CC(=O)NCc4ccc(Cl)c(Cl)c4)CC[C@@H]32)cc1 | inactive
COc1ccc(NC(=O)Nc2ccc3c(c2)C(=O)N([C@H](C)CO)C[C@H](C)[C@H](CN(C)S(=O)(=O)c2ccc(Cl)cc2)OCCCC[C@@H](C)O3)cc1 | inactive
C[C@@H]1CCCCO[C@H](CN(C)Cc2ccncc2)[C@H](C)CN([C@H](C)CO)C(=O)c2cc(NS(=O)(=O)c3ccc(Cl)cc3)ccc2O1 | inactive
CCNc1ncnc2c1nnn2C | inactive
C=CC[C@H](CC(=O)N(CCO)Cc1ccccc1)C(=O)N[C@@H](COC(=O)[C@@H](CC=C)Cc1ccc(F)cc1)Cc1c[nH]c2ccccc12 | active
COc1ccc(CN(C)C[C@@H]2OCCCC[C@H](C)Oc3ccc(NC(=O)Nc4cccc5ccccc45)cc3C(=O)N([C@H](C)CO)C[C@H]2C)cc1 | active
C[C@@H]1CC[C@@]2(OC1)O[C@H]1C[C@H]3[C@H]4C[C@@H](O)[C@H]5C[C@@H](O[C@@H]6O[C@H](CO)[C@H](O[C@@H]7O[C@H](CO)[C@@H](O)[C@H](O[C@@H]8OC[C@@H](O)[C@H](O)[C@H]8O)[C@H]7O[C@@H]7O[C@H](CO)[C@@H](O[C@@H]8O[C@H](CO)[C@@H](O)[C@H](O)[C@H]8O)[C@H](O)[C@H]7O)[C@H](O)[C@H]6O)[C@H](O)C[C@]5(C)[C@@H]4CC[C@]3(C)[C@H]1[C@@H]2C | active
Cn1ccc2ccc(CN)cc21 | inactive
C[C@@H]1CCCCO[C@H](CN(C)C(=O)Cc2ccccc2)[C@H](C)CN([C@@H](C)CO)C(=O)c2cc(NS(=O)(=O)c3ccc(Cl)cc3)ccc2O1 | inactive
Cc1ccc(S(=O)(=O)N(C)C[C@@H]2OCCCC[C@H](C)Oc3ccc(NS(=O)(=O)c4ccc(F)cc4)cc3C(=O)N([C@@H](C)CO)C[C@H]2C)cc1 | active
C[C@H](CO)N1C[C@H](C)[C@H](CN(C)S(=O)(=O)c2cn(C)cn2)Oc2ccc(NC(=O)CCCN(C)C)cc2CC1=O | inactive
CN(C)CCCNC(=O)C[C@@H]1CC[C@@H]2[C@H](COC[C@H](O)CN2C(=O)Nc2cc(Cl)cc(Cl)c2)O1 | inactive
Cc1noc(C)c1S(=O)(=O)Nc1ccc2c(c1)C(=O)N([C@@H](C)CO)C[C@@H](C)[C@H](CN(C)C(=O)NC1CCCCC1)O2 | inactive

SMILES | cytotoxicity call
C[C@@H]1CCCCO[C@@H](CN(C)Cc2ccc(C(F)(F)F)cc2)[C@@H](C)CN([C@H](C)CO)C(=O)c2cc(NC(=O)NC3CCCCC3)ccc2O1 | inactive
CC(C)CC#Cc1cnc2c(c1)C(=O)N([C@@H](C)CO)C[C@@H](C)[C@@H](CN(C)C(=O)CN1CCOCC1)O2 | inactive
COCCOC(=O)N1C(=O)[C@@]2(c3cc(C#CC4(O)CCCCCC4)ccc31)[C@H](c1ccc(OCCO)cc1)N1[C@H](c3ccccc3)[C@H](c3ccccc3)OC(=O)[C@H]1[C@@H]2C(=O)N1CCCCCCC1 | active
Cn1c(=O)c2c(ncn2C[C@@H](O)CO)n(C)c1=O | inactive
C[C@H](CO)N1C[C@H](C)[C@@H](CN(C)C(=O)Nc2cccc3ccccc23)Oc2ccc(NS(=O)(=O)c3ccc(F)cc3)cc2C1=O | inactive
CS(=O)(=O)N1C[C@H]2CN(Cc3ccncc3)C(=O)[C@@H]2C1 | inactive
C[C@@H]1CCCCO[C@H](CN(C)CC2CC2)[C@H](C)CN([C@@H](C)CO)C(=O)c2cc(NC(=O)Nc3ccc(F)cc3)ccc2O1 | inactive
O=C(C[C@H]1CC[C@H]2[C@@H](COC[C@@H](O)CN2S(=O)(=O)c2ccc(F)cc2)O1)NCCN1CCCCC1 | inactive
OC[C@@H]1O[C@H](O)[C@H](O)[C@H](O[C@@H]2O[C@H](CO)[C@H](O)[C@H](O[C@@H]3O[C@H](CO)[C@@H](O)[C@H](O)[C@@H]3O)[C@H]2O)[C@H]1O | inactive
C[C@@H]1CN([C@H](C)CO)C(=O)c2cccc(NC(=O)Nc3ccc4c(c3)OCO4)c2O[C@H]1CN(C)Cc1ccc(Cl)c(Cl)c1 | inactive
Cc1ccc(S(=O)(=O)Nc2ccc3c(c2)C(=O)N([C@H](C)CO)C[C@H](C)[C@H](CN(C)C(=O)Nc2ccc(C(F)(F)F)cc2)OCCCC[C@@H](C)O3)cc1 | inactive
C[C@H]1CN([C@@H](C)CO)C(=O)c2cc(NS(=O)(=O)c3ccccc3)ccc2O[C@@H]1CN(C)C(=O)Nc1cccc2ccccc12 | inactive
COc1ccc(S(=O)(=O)N(C)C[C@H]2Oc3ccc(NS(=O)(=O)c4cccs4)cc3C(=O)N([C@@H](C)CO)C[C@@H]2C)cc1 | inactive
O=C(C[C@@H]1C[C@H]2c3cc(NC(=O)Nc4ccccc4)ccc3O[C@H]2[C@H](CO)O1)NCCN1CCCCC1 | inactive
C[C@@H]1CN([C@H](C)CO)C(=O)c2cc(NC(=O)C3CCCCC3)ccc2O[C@@H](C)CCCCO[C@@H]1CN(C)Cc1ccc2c(c1)OCO2 | active
CO/N=C(\C(=O)N[C@@H]1C(=O)N2C(C(=O)O)=C(CSC(=O)c3ccco3)CS[C@H]12)c1csc(N)n1 | inactive
Cc1ccc(S(=O)(=O)N[C@@H]2CC[C@@H](CC(=O)NCc3ccc(Cl)c(Cl)c3)O[C@@H]2CO)cc1 | inactive
Cc1ccc(S(=O)(=O)N(C)C[C@@H]2Oc3c(NC(=O)C4CC4)cccc3C(=O)N([C@H](C)CO)C[C@@H]2C)cc1 | inactive
C[C@@H]1CN([C@@H](C)CO)C(=O)Cc2cc(NS(C)(=O)=O)ccc2O[C@@H]1CN(C)S(=O)(=O)c1cccs1 | inactive
CCOC(=O)n1ncc(C#N)c1N | inactive
